# Reference: PubChem BioAssay AID1626 (SRMLSC, 2009)
# The whole screen tested about 220,000 compounds, of which about 2,000 (0.91%) were called active. Inconclusive results (about 2%) are left out. Cut-off read from the data, not from the text of the source: inconclusive = inhibition above about 80% without an active follow-up result; inactive = below that; test concentration not stated here. The list is a sample of the results. Potency and affinity values are given separately.
# Experiment: M. tuberculosis H37Rv growth inhibitors, H37Rv strain (AID 1626);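 note: bacteria incubated seven days before Alamar blue readout; 0% = bacteria only wells and 100% = bacteria with antibiotic wells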
# Conditions: hits give high values, concentration not given here
row,SMILES,inhibition
1,CN1CCC(C2(O)c3ccccc3CCc3ccccc32)CC1,-4.72% (inactive)
2,Cc1ccc(-c2nn(-c3ccccc3)cc2/C=N/NC(=O)CSc2nnc(C)n2-c2ccccc2)cc1,5.75% (inactive)
3,COc1cc(NC(=O)CCCc2c[nH]c3ccccc23)cc(OC)c1,13% (inactive)
4,COc1ccc(/C=N/NC(=O)c2cc(C34CC5CC(CC(C5)C3)C4)[nH]n2)cc1OC,-1.09% (inactive)
5,COCCN1C(=O)N[C@@H](c2cccc(F)c2)C(C(=O)OC)=C1C,-7.87% (inactive)
6,CC(=O)c1ccc(NC(=O)C(NC(=O)c2ccccc2)=C(C)C)cc1,-4.51% (inactive)
7,Cc1cccc2nc(-c3cccnc3)c(Nc3ccccc3)n12,-0.36% (inactive)
8,Cc1ccc2nc(-c3cccnc3)c(Nc3ccccc3C)n2c1,5.59% (inactive)
9,Cc1ccc2nc(-c3ccncc3)c(Nc3ccccc3)n2c1,2.3% (inactive)
10,Clc1ccc(-c2nc3cnccn3c2Nc2ccc3c(c2)OCO3)cc1,31% (inactive)
11,Cc1ccc2nc(-c3ccco3)c(Nc3ccccc3)n2c1,2.97% (inactive)
12,Cc1cccc2nc(-c3ccco3)c(Nc3ccccc3)n12,-7.83% (inactive)
13,Cc1ccccc1Nc1c(-c2ccncc2)nc2ccc(Cl)cn12,-2.88% (inactive)
14,Clc1ccc(-c2nc3ncccn3c2Nc2ccc3c(c2)OCO3)cc1,7.95% (inactive)
15,CCN1CCN(C(=O)COc2ccc3c(c2)C(=O)CC2(CCN(C(C)=O)CC2)O3)CC1,-8.68% (inactive)
16,CCOC(=O)C1CCN(C(=O)CSc2ccc(Cl)cc2)CC1,1.63% (inactive)
17,O=C(c1ccc([N+](=O)[O-])c(CS(=O)(=O)c2ccc(Cl)cc2)c1)N1CCCCC1,3.1% (inactive)
18,CCOC(=O)CSc1ccc2nnc(CCNS(=O)(=O)c3ccc(C)cc3)n2n1,4.15% (inactive)
19,Cc1oc(C(C)(C)C)c(CN2CCCC2)c1C(=O)O,5.71% (inactive)
20,Cc1cccc(-c2nnc(SCC#N)n2C)c1,1.96% (inactive)
21,CCOC(=O)c1cc(C(C)(C)C)nc(SC)c1C#N,0.56% (inactive)
22,COc1ccc(C(O)P(=O)(OCC(C)C)OCC(C)C)c(OC)c1 (stereo not drawn),5.08% (inactive)
23,Cc1cc(C)n2nc(C(=O)Nc3nccs3)nc2n1,-4.36% (inactive)
24,O=c1c2c3c(sc2nc2sc(CN4CCOCC4)cn12)CCCC3,-5.88% (inactive)

row,SMILES,inhibition
1,CC(=O)Nc1c(C(=O)C2CC2)oc2ccccc12,8.66% (inactive)
2,O=C(O)CCSCC(=O)Nc1c(C(=O)C2CC2)oc2ccccc12,-2.71% (inactive)
3,CC1(C)Cc2ccccc2C(N/N=C/c2ccc([N+](=O)[O-])cc2)=N1,3.59% (inactive)
4,CSCCC(NC(=O)c1ccc([N+](=O)[O-])cc1Cl)C(=O)OCC(=O)NCCCc1ccccc1 (stereo not drawn),-2.31% (inactive)
5,CC(=O)Nc1ccccc1-c1ccc(C)o1,-8.39% (inactive)
6,Cc1cnc(C(=O)Nc2ccccc2-c2ccc(C)o2)cn1,-0.7% (inactive)
7,CCC(=O)N(C)CCc1cc2c(c(OC)c1/C=N/NC(=O)[C@H]1C[C@@H]1c1ccccc1)OCO2,-2.15% (inactive)
8,CN(C)c1ccc(NC(=S)NC(=O)/C=C/c2ccc(Cl)cc2)cc1,5.85% (inactive)
9,COc1cc(C(CCN2CCCC2)c2c(OC)cc(OC)c3ccc(=O)oc23)cc(OC)c1OC (stereo not drawn),-13% (inactive)
10,COc1cc(C(CCN2CCOCC2)c2c(OC)cc(OC)c3c(C)cc(=O)oc23)cc(OC)c1OC (stereo not drawn),-15.3% (inactive)
11,COc1cc(C(CCN2CCCC2)c2c(OC)cc(OC)c3c(C)cc(=O)oc23)cc(OC)c1OC (stereo not drawn),-6.56% (inactive)
12,COc1cc(C(CCN2CCCCC2)c2c(OC)cc(OC)c3c(C)cc(=O)oc23)cc(OC)c1OC (stereo not drawn),-3.67% (inactive)
13,Cn1nc(-c2ccc(OCC(N)=O)cc2)c2ccccc2c1=O,9.43% (inactive)
14,O=S(=O)(Nc1ccc(-c2cn3ccsc3n2)cc1)c1ccc2c(c1)OCCO2,-7.36% (inactive)
15,O=C(O)c1cccc(CSc2ncn[nH]2)c1,3.99% (inactive)
16,CCn1ccnc1CNCc1cn(-c2cc(C)ccc2C)nc1-c1ccccc1,72% (inactive)
17,Cc1ccc(-n2cc(CN3CCN(Cc4nccn4C)CC3)c(-c3cccc(C)c3)n2)cc1,-0.87% (inactive)
18,CCn1ccnc1CN(C)Cc1cn(-c2ccccc2)nc1-c1ccc(OC)cc1F,15% (inactive)
19,Cc1ccc(-n2cc(CN(C)Cc3nccn3C)c(-c3ccc(F)cc3)n2)cc1,60.4% (inactive)
20,Cc1ccc(-n2cc(CN(C)CCc3cn[nH]c3)c(-c3cccc(C)c3)n2)cc1,6.61% (inactive)
21,CN(Cc1cn(-c2ccccc2)nc1-c1ccc2c(c1)OCO2)Cc1nccn1C,2.66% (inactive)
22,Cc1ccc(C)c(-n2cc(CNCCCn3cccn3)c(-c3ccccc3)n2)c1,-1.54% (inactive)
23,CN(Cc1ncc[nH]1)Cc1cn(-c2ccccc2)nc1-c1ccc2c(c1)OCO2,6.67% (inactive)
24,CCS(=O)(=O)c1nc(S(=O)(=O)c2ccc(C)cc2)c(NCCCN(C)C)s1,-3.12% (inactive)

row,SMILES,inhibition
1,Cc1cccc(C(=O)N(c2ccccn2)C(C)c2ccco2)c1 (stereo not drawn),-1.89% (inactive)
2,CC(c1ccccc1F)n1cc(C(=O)NCc2ccncc2)nn1 (stereo not drawn),-6.06% (inactive)
3,O=C(NNC(=O)c1cc2cc(OC(F)(F)F)ccc2[nH]1)c1cccc(C(F)(F)F)c1,0.47% (inactive)
4,CN(C)S(=O)(=O)c1ccc2c(c1)c(=O)c(C(=O)NCCCN1CCCCCC1)cn2C,0.45% (inactive)
5,O=C(COC(=O)c1ccccc1O)Nc1cc([N+](=O)[O-])ccc1Cl,-5.14% (inactive)
6,S=C(NC1CCCCC1)c1ccc2c(c1)OCO2,0.26% (inactive)
7,CCN1CC(CN(C)Cc2cn(-c3ccc(C)cc3)nc2-c2cccc(C)c2)CC1=O (stereo not drawn),13.5% (inactive)
8,Cc1ccc(-n2cc(CNCCCn3cccn3)c(-c3cccc(C)c3)n2)cc1,69.4% (inactive)
9,CC(C)OC(=O)c1ccc(NC(=O)c2ccccc2)cc1,69.1% (inactive)
10,CCCCOC(=O)c1ccc(N)cc1,78.1% (inactive)
11,CCC(=O)Nc1cccc2c1C(=O)N(C)C2=O,-8.82% (inactive)
12,COc1ccc(CCNC(=O)Cc2nn(C)c(=O)c3ccccc23)cc1OC,1% (inactive)
13,Cc1nnc(NC(=O)CSc2nnc(Cc3cccn3C)n2-c2cccc(C(F)(F)F)c2)s1,4.46% (inactive)
14,CC(C)CN(C(=O)COC(=O)c1ccc(-c2ccccc2)cc1)C1CCS(=O)(=O)C1 (stereo not drawn),4.21% (inactive)
15,CCc1ccc2[nH]c(=O)c(C(c3nnnn3CCOC)N3CCN(c4ccccc4)CC3)cc2c1 (stereo not drawn),2.21% (inactive)
16,COc1ccc2cc(C(c3nnnn3CCc3ccccc3)N3CCC(O)CC3)c(=O)[nH]c2c1 (stereo not drawn),4.28% (inactive)
17,O=C(Cn1c(-c2cscn2)nc2ccccc21)Nc1ccc2ccccc2c1,5.71% (inactive)
18,CC(=O)NCCn1c(SCC(=O)c2ccc(Cl)cc2)nc2ccccc2c1=O,-2.5% (inactive)
19,Cc1ccc(NC(=O)c2ccc([N+](=O)[O-])cc2Cl)nc1,1.78% (inactive)
20,Cc1c(C(=O)N2CCCCC2)sc(NC(=O)C2CC2)c1C#N,-1.68% (inactive)
21,Cc1c(C(=O)N2CCCCC2)sc(NC(=O)C(C)C)c1C#N,-2.5% (inactive)
22,CCCC1=NN(C(=O)Cc2ccc(OC)c(OC)c2)C(O)(C(F)(F)F)C1 (stereo not drawn),7.79% (inactive)
23,O=C(O)COc1c(-c2ccco2)oc2ccccc2c1=O,-8.35% (inactive)
24,COc1ccc(-c2oc3ccccc3c(=O)c2OC(C)=O)cc1,67.5% (inactive)

row,SMILES,inhibition
1,CCC(C)NS(=O)(=O)c1ccc(NC(C)=O)cc1 (stereo not drawn),-1.33% (inactive)
2,CC(C)OCC(O)CS(=O)Cc1ccccc1 (stereo not drawn),-8.07% (inactive)
3,CCC(=O)Nc1ccc2nc(C)n(CC(=O)Nc3ccccc3)c(=O)c2c1,-7.72% (inactive)
4,N=c1c2c(ncn1Cc1ccco1)Oc1ccc3ccccc3c1C2c1ccccc1 (stereo not drawn),20.9% (inactive)
5,COc1ccc(C2c3ccc4ccccc4c3Oc3ncn(Cc4ccco4)c(=N)c32)cc1OC (stereo not drawn),8.86% (inactive)
6,Cc1cnc(C(=O)OCC(=O)Nc2ccc(Oc3ccccc3)cc2)cn1,38% (inactive)
7,Brc1ccc2[nH]c3c(N4CCc5ccccc5C4)ncnc3c2c1,5.42% (inactive)
8,Cc1ccc2c(c1)c1ncnc(N3CCC4(CC3)OCCO4)c1n2C,-2.11% (inactive)
9,Cc1ccc2c(c1)c1ncnc(N3CCN(c4ccccc4)CC3)c1n2C,0.76% (inactive)
10,Fc1ccc2[nH]c3c(N4CCc5ccccc5C4)ncnc3c2c1,4.31% (inactive)
11,CCN(CC(=O)NCc1cccs1)C(=O)c1ccc(S(=O)(=O)N(C)C)cc1,2.21% (inactive)
12,COc1cccc(NC(=O)CN2CCN(S(=O)(=O)c3ccc(F)cc3)CC2)c1,-7.83% (inactive)
13,O=C1/C(=C\c2ccc(Cl)c(Cl)c2)N2CCC1CC2,15.2% (inactive)
14,CCOc1ccc(OCCC(=O)Nc2ccc(F)cc2C)cc1,-6.9% (inactive)
15,CCOc1ccc(NC(=O)CNc2ccc(C)cc2Cl)cc1,-1.87% (inactive)
16,COc1ccc(Cl)cc1NC(=O)CNc1ccc(F)cc1C,6.38% (inactive)
17,COc1ccc(NCC(=O)Nc2ccc(Br)cc2F)c(OC)c1,75.1% (inactive)
18,Cc1ccc(NC(=O)CCC(=O)NNC(=O)COc2ccccc2)c(C)c1,2.24% (inactive)
19,Cc1ccc(NC(=O)CNc2ccc(OC(C)C)cc2)c(C)c1,46.8% (inactive)
20,CCOC(=O)Nc1ccc(C)cc1C,0.47% (inactive)
21,Cc1ccc(NC(=O)C(=O)NCCOc2ccc(Cl)cc2)c(C)c1,7.98% (inactive)
